Test results from PubChem BioAssay AID2066 (NMMLSC, 2009).
Screen size: about 320,000 compounds; about 50 (0.02%) were called active. The entries come from a sample that favours actives as a whole. Unmarked numbers belong to inactive results.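 How the source made its calls: active means GFP response relative to DMSO above a set limit, near screen average plus 3 SD (cut at about 150% in these data); inconclusive means fewer than 70 cells counted for the yeast strain; inactive means the rest.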

test: yeast AGP1-GFP level changes, GLN3 branch – cell-based, multiplex flow cytometry, S. cerevisiae, MLPCN library, primary screen (AID 2066); conditions: 3 h, at 10 µM, active compounds read high, GFP as percent of DMSO wells;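 further: median GFP channel fluorescence of the gated AGP1 strain per well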

Compound | GFP response vs DMSO
Nc1nc(NCc2ccccc2)n(-c2ccccc2)n1 | 99.9%
COc1ccc(/C(C)=N/N2CCOCC2)c(O)c1 | 104%
Cc1ccc(Oc2cc(NC(=O)CCCn3nc(C)c([N+](=O)[O-])c3C)cc([N+](=O)[O-])c2)cc1 | 95.5%
C=CCC(C(=O)c1ccccc1)[N+](C)(C)CC=C (configuration not stated) | 96.9%
Cc1ccc2cc(C)c(N3CCC(C)CC3)nc2c1 | 108%
O=C(Nc1nccs1)c1cc(S(=O)(=O)N2CCOCC2)c(Cl)cc1Cl | 100%
CCOc1ccc(S(=O)(=O)N2CCC(C(=O)NCC(=O)Nc3cccc(Cl)c3C)CC2)cc1 | 93.8%
CS(=O)(=O)Nc1ccccc1C(=O)OCC(=O)NC1CC1 | 106%
CC(C)C[C@H](NC(=O)NCCc1ccc(Cl)cc1)C(=O)O | 99.6%
O=c1cc(Cl)c2ccccc2n1-c1ccccc1 | 103%
Cc1nnc(CN(C)Cc2cn[nH]c2-c2ccc(-c3ccccc3)cc2)o1 | 108%
CCOC(=O)N1CCC(NC(=O)CN2C(=O)COc3ccc(C(C)(C)C)cc32)CC1 | 88.7%
COc1cc(C)ccc1OCC(=O)OCC(=O)c1ccc[nH]1 | 100%
CSc1ccc(S(=O)(=O)NCC(=O)OCC(=O)NC2(C#N)CCCCC2)cc1[N+](=O)[O-] | 108%
Cc1c(Cl)c([N+](=O)[O-])nn1Cc1ccc(C(=O)N/N=C\c2cc(Cl)ccc2O)o1 | 99.4%
CCn1cc(C(=O)Nc2cc(C)ccc2C)c(=O)c2ccc(C)nc21 | 108%
CCN1C(=O)N[C@@H](c2ccccc2)[C@H](C(C)=O)[C@H]1C | 81.1%
O=C(O)C(F)(F)C(NCc1ccccc1)c1ccccc1 (configuration not stated) | 102%
O=C(COC(=O)c1cc(S(=O)(=O)N2CCOCC2)ccc1F)NC1CC1 | 91.4%
CCN(CC)CCNS(=O)(=O)c1ccc(/C=C/C(=O)O)cc1 | 98.4%
Cc1cccc(C)c1NC(=O)C1(N(C(=O)c2ccccn2)c2ccc(O)cc2)CCCCC1 | 97.2%
Cc1ccc(C(=O)Nc2ccn(C)n2)cc1 | 102%
